# Assay outcomes from PubChem BioAssay.
# D2 PAM-1 – positive allosteric modulators of human D2 dopamine receptor. HEK293 T-REx D2, calcium flux, EC20 dopamine potentiation. AID 485347. 340,000 compounds, 0.34% hits. P14416. potentiation, % at 10 µM;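 active = potentiation over 3 SD above the plate norm, cut at about 30% in these data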; also: 0% is about no effect
# Target sequence (P14416 whole entry, looked up): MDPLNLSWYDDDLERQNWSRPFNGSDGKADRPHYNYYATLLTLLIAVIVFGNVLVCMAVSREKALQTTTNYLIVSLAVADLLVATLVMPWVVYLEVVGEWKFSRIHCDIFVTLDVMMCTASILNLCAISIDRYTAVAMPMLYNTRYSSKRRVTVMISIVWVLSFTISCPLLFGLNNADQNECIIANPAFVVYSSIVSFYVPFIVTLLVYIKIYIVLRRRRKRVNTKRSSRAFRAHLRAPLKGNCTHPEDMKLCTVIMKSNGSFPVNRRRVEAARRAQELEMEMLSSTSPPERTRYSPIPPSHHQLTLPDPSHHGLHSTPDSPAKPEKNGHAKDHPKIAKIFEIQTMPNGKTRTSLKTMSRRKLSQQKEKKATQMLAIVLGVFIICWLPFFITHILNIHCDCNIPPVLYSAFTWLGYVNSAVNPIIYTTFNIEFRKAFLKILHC
#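 Primary screen. Calcium kinetics in induced HEK293 T-REx D2 cells: compound pre-addition 180 s, EC20 dopamine, 180 s more.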
# D2 antagonist – antagonists of human D2 dopamine receptor; P14416; HEK293 TREx D2 cells, calcium flux, dopamine EC80; inhibition, % at 10 µM; 340,000 compounds, 2% hits; in the data active = inhibition above about 30%; inactive = below that, where a call was filed; also: 0% is about no effect
#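 Dopamine at EC80 is the agonist stimulus; test compounds precede it by 180 s. Calcium flux read kinetically in a force-coupled, inducible HEK293 T-REx D2 cell line.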
# D2 ag-1 – activates the human D2 dopamine receptor; AID 624465; DiscoveRx PathHunter D2 beta-arrestin, luminescence, 90 min; 100% = 57 uM dopamine signal; 360,000 compounds, 0.084% hits; activation, % (test concentration not listed); P14416; in the data active = activation above about 40%; inconclusive = between about 15% and that limit
#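 DiscoveRx PathHunter D2 beta-arrestin cells (2,100/well) attached overnight, then compound-stimulated 90 min at 37 C in HBSS/10 mM HEPES/0.1% Tween-20 buffer; beta-galactosidase complementation read by luminescence after 1 h at ambient temperature. Dopamine 57 uM final (EC100) as control.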
# D2 PAM-2 – potentiates the human D2 dopamine receptor allosterically. P14416. DiscoveRx D2 beta-arrestin cells, luminescence, 90 min; 100% = 57 uM dopamine signal. potentiation, % (test concentration not listed). 360,000 compounds, 0.23% hits. AID 624464; in the data active = potentiation above about 50%; inconclusive = mostly about 30% to 49%
#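 PathHunter beta-arrestin assay in DiscoveRx D2 cells. Compounds were added with an EC20 of dopamine (50 nM final) for 90 min at 37 deg C. Luminescence was read 1 h after detection reagent, with 57 uM dopamine as the EC100 control.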
# D2 ag-2 – activates the human D2 dopamine receptor | AID 485358 | HEK293 T-REx D2 cells, calcium flux agonist mode | activation, % at 2 µM | 340,000 compounds, 0.53% hits;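 active = activation over 3 SD above normal in the single-dose calcium agonist read, cut at about 30% in these data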; also: 0% is about no effect
#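 Agonism scored from kinetic calcium signal (1 read/sec, 180 s) following compound pin transfer, after a 10 s baseline. Cells: HEK293 Trex line expressing inducible D2 receptor coupled to calcium, dye-loaded after overnight culture at 30 C.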
# An asterisk follows results filed as active; ? = inconclusive; . = no result shown. This is a sample that favours compounds with a hit; in the whole collection about 2.4% have one here.
SMILES,D2 PAM-1,D2 antagonist,D2 ag-1,D2 PAM-2,D2 ag-2
COc1ccccc1/C=C/CN1CCC(Oc2ccc(C(=O)N3CCCCC3)cc2)CC1,-35,69*,1,-34,0
CCN1c2ccccc2-c2nc(SCC(=O)Nc3cc(F)ccc3F)ncc2S1(=O)=O,1,.,.,.,1
O=C(NCc1cccnc1)c1ccc(COc2ccccc2Cl)cc1,-5,4,1,-13,-1
Cc1nnc2c(Nc3cccc(O)c3)nc3ccccc3n12,-3,.,.,.,3
Cc1ccc(C(=O)C2CCN(CC(=O)Nc3ccc(N(C)C)cc3)CC2)cc1,-27,33*,-1,-19,0
Cc1ccc(-c2cc(C(F)F)nc(NCc3cccs3)n2)cc1,3,11,-3,-5,1
COc1ccc(OC)c(NC(=O)C2CCN(S(=O)(=O)c3c(C)noc3/C=C/c3ccc(C)cc3)CC2)c1,7,.,.,.,0
CC(C)c1ccc(N=c2c([N+](=O)[O-])nn(-c3ccc4c(c3)OCCO4)n2O)cc1,-3,-14,6,71*,0
N=c1oc2c3c4c(cc2cc1C(=O)Nc1ccccc1)CCCN4CCC3,-15,71*,4,23,95*
CC(=O)Nc1cccc(C(=O)/C=C/c2ccc(N(C)C)cc2)c1,-3,35*,6,?,86*
O=C(NNC(=S)Nc1cccc(C(F)(F)F)c1)c1ccncc1,.,.,-5,-27,.
N#Cc1sc2nc(-c3ccccc3)cc(-c3ccco3)c2c1N,0,62*,-2,-6,0
C/C=C/C(=O)OCC(=O)Nc1cccc(Br)c1,-1,-5,8,-2,4
Nc1c(C(=O)c2ccc(Br)s2)oc2ccccc12,-9,45*,-4,-6,0
CNc1snc(C)c1C(=O)OCC(=O)N(C)c1ccccc1,24,-13,-3,1,1
CC(C)Cn1cc(NC(=O)N2CCN(c3ccc(F)cc3)CC2)c2ccccc2c1=O,4,.,.,.,-1
Cc1nn2c(NCc3ccccn3)c3c(nc2c1-c1ccccc1)CCC3,-11,40*,-6,-12,2
Cc1ccc(N2CC(NC(=O)c3ccc4c(c3)OCO4)CC2=O)cc1 (configuration not stated),-13,.,.,.,0
COc1ccc(C(=O)Nc2cccc(NC(=O)c3ccc(OC)c(OC)c3)n2)cc1OC,5,-4,5,85*,-1
Cc1cccc(NC(=O)c2c(C)nc3ccccn23)c1,0,40*,-2,-3,0
CCOc1ccccc1NC(=O)C(=O)NCCc1sc(-c2cccc(F)c2)nc1C,20,.,.,.,1
O=C(Nc1cccc(F)c1)Nc1c[nH]c(=O)[nH]c1=O,-7,12,-3,-5,1
COc1ccc(N2CCN(CCCNC(=O)C3CCCN(S(=O)(=O)c4c(C)n[nH]c4C)C3)CC2)cc1 (configuration not stated),22,6,-1,-8,0
COc1ccc(CNC(=O)c2cc(-c3ccccc3OC)on2)cc1,-27,91*,-3,-20,-1
COc1cccc(/C=N/NC(=O)CN2CC(c3ccccc3)CC2=O)c1OC (configuration not stated),-28,38*,-6,-15,-1
SMILES,D2 PAM-1,D2 antagonist,D2 ag-1,D2 PAM-2,D2 ag-2
Cc1cc(NS(=O)(=O)c2ccccc2)c(C)c(Cl)c1O,-3,0,10,61*,0
Cc1ccc(C)c(OCCCN2CCc3ccccc3C2)c1,-19,70*,4,-27,0
CCCOc1ccc(/C=C2\SC(N)=NC2=O)cc1OC,-10,66*,-1,-5,-1
CC(NC(=O)COC(=O)CSCc1ccccc1)c1ccccc1 (configuration not stated),3,2,0,-35,-1
COc1ccc2c(c1)c1c(c(=O)n(-c3cc(Cl)ccc3C)c(=O)n1CC(=O)N1CCCC1)n2C,.,.,.,.,0
O=C(c1ccc(F)cc1)N1CCC(C(=O)N2CCN(Cc3ccc4c(c3)OCO4)CC2)CC1,-12,31*,-2,-8,4
COc1ccc(CC(=O)Nc2ccc(-c3noc(-c4cc(OC)c(OC)c(OC)c4)n3)cc2)cc1,42*,-25,3,-16,0
COC(=O)CSc1nnc(COc2ccc3ccccc3c2)o1,9,13,5,2,0
Clc1ccccc1Cn1nnc2c(N3CCCC3)ncnc21,5,7,1,7,0
Cc1cc(Br)ccc1OCCn1ccnc1,-3,5,70*,-10,0
Cc1c(CN2CCCC(C(=O)Nc3cccc(-n4cccn4)c3)C2)cnn1C (configuration not stated),-17,47*,-3,-19,-3
CN1CCN(C2=Nc3cc(F)ccc3Cc3ccccc32)CC1,-26,33*,.,.,1
COC(=O)c1c(N)n(-c2cc(Cl)cc(Cl)c2)c2nc3ccccc3nc12,-8,.,.,.,.
Cc1ccc(S(=O)(=O)NC(=O)Nc2cccc([N+](=O)[O-])c2)cc1,1,68*,1,-8,0
COc1ccc(-c2cc(C(C)=O)c(C)n2CCC(=O)Nc2ccc(C)cc2Cl)cc1,14,.,.,.,1
COc1ccc(/C=C(\C#N)C(=O)OC2CCOC2=O)cc1 (configuration not stated),7,33*,-1,-15,0
COc1ccc2c(C)c(CCC(=O)NCCc3ccccc3OC)c(=O)oc2c1,0,.,.,.,2
O=C(c1ccccc1)N1CCN(c2ccccc2F)CC1,-18,0,2,-10,3
CN(c1ccc(C(=O)Nc2ccc(CC#N)cc2)cc1)S(C)(=O)=O,4,41*,-3,0,0
O=c1[nH]cnc2c1ncn2[C@@H]1C[C@@H](O)[C@H](CO)O1,10,38*,-6,0,1
CCN1CCN(CCC(=O)Nc2ccc3c(c2)OCO3)CC1,-7,0,2,-4,0
CCOCCC(=O)Nc1ncc(S(=O)(=O)c2ccc([N+](=O)[O-])cc2)s1,.,.,?,-2,.
CC(=O)c1cccc(NC(=S)N2CCC(Cc3ccccc3)CC2)c1,-8,8,-2,-17,0
O=c1c2sccc2n(Cc2cc(=O)n3cc(Cl)ccc3n2)c(=O)n1-c1ccccc1,3,.,.,.,-1
Cc1ccc(-n2nc(CO)c(C(=O)NC(C)CCCc3ccccc3)n2)cc1C (configuration not stated),-18,.,.,.,22
COc1ccc(C/C(N)=N/OC(=O)C(c2ccccc2)c2ccccc2)cc1OC,0,-17,7,50*,1
